Experimental data taken from PubChem BioAssay AID598 (SRMLSC, 2007).
About 5,100 (6%) of roughly 85,000 compounds were called active. The sample as a whole holds a higher share of actives than the screen did. Values without a mark were called inactive.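 How the source made its calls: active means viability at or below 40%; inactive means viability above 40%.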

Assay: proliferation blockers of H69AR lung cancer cells, primary screen, cell-based, human, 86K library (AID 598);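 further: multidrug resistant small cell line overexpressing MRP-1 efflux transporter; 100% = mean luminescence of untreated control wells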
Details: H69AR lung tumor viability, ATP luminescence, 72 h; at 10 µM; stronger effect = lower value

Row | Structure (SMILES) | viability
1 | Cc1cc(N2CCN(S(=O)(=O)c3ccc(C)c(C)c3)CC2)c2ccccc2n1 | 66.8%
2 | CCn1c(C)nc2c1C(=O)c1ccccc1C2=O | 69.1%
3 | Cc1cccc(-n2ncc3c(N4CCc5ccccc54)ncnc32)c1 | 33.3% (active)
4 | CC(C)C(=O)N1c2ccccc2NC2=C(C(=O)CCC2)C1c1ccc(N(C)C)cc1 (stereo unspecified) | 74.9%
5 | OC(CNCC1CCCO1)Cn1c2ccc(Br)cc2c2cc(Br)ccc21 (stereo unspecified) | 1.09% (active)
6 | Cc1ccc(OC(=O)c2cc3ccccc3o2)cc1 | 104%
7 | Cn1c(COc2ccc(Cl)cc2)nc2ccccc2c1=O | 77.5%
8 | O=C(Cc1cccc2ccccc12)Nc1ccc2oc(-c3ccccc3)nc2c1 | 59.7%
9 | CCC1(C)Cc2c(sc3[nH]c(=S)n(Cc4ccccc4)c(=O)c23)CO1 (stereo unspecified) | 25% (active)
10 | Cc1[nH]n(-c2ccc(Cl)cc2)c(=O)c1/C=N/n1c(C)nc2ccccc2c1=O | 50.4%
11 | Cc1ccc(-c2noc(CSc3nnc(-c4cccs4)n3C)n2)cc1 | 98.8%
12 | O=C(Cc1ccccc1)Nc1c(C(=O)N2CCCCCC2)cnn1-c1ccccc1 | 96.5%
13 | COc1cc2c(cc1OC)CN(C(=O)c1cc(=O)c3ccccc3o1)CC2 | 18.1% (active)
14 | Cc1ccc(-c2noc(CSc3nnnn3-c3ccccc3)n2)cc1 | 86.2%
15 | COc1ccccc1NS(=O)(=O)N(C)C | 104%
16 | Cc1cc(C(F)F)n2nc(C(=O)Nc3ccc(S(=O)(=O)NC45CC6CC(CC(C6)C4)C5)cc3)nc2n1 | 115%
17 | COc1cccc(OCC(=O)Nc2ccccc2C(N)=O)c1 | 85.5%
18 | O=C(NC1CCCCC1)n1c(=O)oc2cc(S(=O)(=O)N3CCCCC3)ccc21 | 60.7%
19 | COc1ccc(C2CC(c3cccs3)=Nc3ccccc3S2)cc1OC (stereo unspecified) | 20.8% (active)
20 | COc1ccc(C2C(C#N)=C(/N=C/N3CCOCC3)OC3=C2C(=O)CC(C)(C)C3)cc1OC (stereo unspecified) | 96.7%
21 | N#CC1=C(N)N(c2ccccc2)C2=C(C(=O)CCC2)C1c1ccccc1 (stereo unspecified) | 40.4%
22 | CC1CCc2c(nc3ncnn3c2Nc2ccc(OC(F)(F)F)cc2)C1 (stereo unspecified) | 69.4%
23 | COc1ccc(CNCCCO)cc1OC | 111%
24 | CCOC(=O)c1ccc(-n2c(C)nc3c(cnn3-c3ccccc3C)c2=O)cc1 | 96.7%
25 | O=C(Nc1ccc(Sc2ccc(Br)cc2)cc1)c1ccco1 | 54.3%
26 | COc1ccc(NC(=O)c2cccc(NC(=O)c3ccco3)c2)c(OC)c1 | 88.5%

Row | Structure (SMILES) | viability
27 | CCCC(C)C(=O)Nc1ccc(NC(C)=O)cc1 (stereo unspecified) | 103%
28 | CC1CCCN(C(C(=O)Nc2ccc(C(C)C)cc2)c2ccc3c(c2)OCO3)C1 (stereo unspecified) | 59.6%
29 | CCNS(=O)(=O)c1ccc(NC(=O)Nc2cccc(C(F)(F)F)c2)cc1 | 9.94% (active)
30 | Cc1cccc(NC(=O)N(Cc2cc3cc(C)cc(C)c3[nH]c2=O)CC2COCCO2)c1 (stereo unspecified) | 47%
31 | Cc1ccc2cc(C#N)c(SCC(=O)NCC3CCCO3)nc2c1C (stereo unspecified) | 91.2%
32 | CCCn1nnc(NC(=O)COc2ccc(CC)cc2)n1 | 95.5%
33 | CC1CC2=C(CC1/C=N/NC(N)=S)C(C)(C)CCC2 (stereo unspecified) | 2.3% (active)
34 | CS(=O)(=O)N(CC(=O)N1CCN(c2ccc(F)cc2)CC1)C1CCCCC1 | 92%
35 | CCOC(=O)C1CCN(C(c2cc3cc(C)cc(C)c3[nH]c2=O)c2nnnn2C2CCCCC2)CC1 (stereo unspecified) | 6.09% (active)
36 | CCN(CC)CC(=O)c1c[nH]c2ccc(OC)cc12 | 77.2%
37 | COc1ccc(C(=O)Nc2nc(-c3ccc(S(=O)(=O)N4CCOCC4)cc3)cs2)cc1 | 58%
38 | CC(=O)Nc1nonc1-c1nc2ccccc2n1Cc1ccccn1 | 84.4%
39 | CS(=O)(=O)N(CC(O)Cn1c2ccccc2c2ccccc21)c1cccc2ccccc12 (stereo unspecified) | 1.71% (active)
40 | Cc1cc(SCC(=O)c2ccccc2)nc(SCC(=O)c2ccccc2)n1 | 72.1%
41 | CCc1ccccc1NC(=O)CN(C)S(=O)(=O)c1ccc2c(c1)c(=O)n(C)c(=O)n2C | 88.5%
42 | CCc1ccc(NC(=O)CN2C(=O)CSC2=O)cc1 | 93%
43 | CCOc1ccc(C(O)Cc2nc3ccccc3n2C)cc1 (stereo unspecified) | 96.6%
44 | Cc1cccc(N2CCN(C(c3ccc(N(C)C)cc3)c3nnnn3C(C)(C)C)CC2)c1C (stereo unspecified) | 83.3%
45 | COc1ccc(S(=O)(=O)NCc2ccc(C(=O)N(C)Cc3ccco3)cc2)cc1 | 76.5%
46 | C#CCN(N(C)c1ncc(C(F)(F)F)cc1Cl)S(=O)(=O)c1ccc2ccccc2c1 | 84%
47 | COC(=O)Cn1c2ccc(C)cc2c2nc(C)sc21 | 98.6%
48 | CCCC(NS(=O)(=O)c1ccc(OC)cc1)C(=O)O (stereo unspecified) | 104%
49 | Cc1cc(-n2nc(C)cc2C)n2nc(C)c(-c3ccccc3)c2n1 | 68.4%
50 | CCOCCCNC(=O)C(NC(=O)CNC(=O)c1ccccc1)c1ccc(C)cc1 (stereo unspecified) | 101%
51 | CCOC(=O)Cc1csc(NC(=O)Nc2ccccc2)n1 | 96.7%
52 | CCOC(=O)C1CCN(C(=O)COc2cc(C)c(Br)c(C)c2)CC1 | 35.3% (active)

Row | Structure (SMILES) | viability
53 | CCOC(=O)CN1C(=O)C(=O)c2cc(C)ccc21 | 20.2% (active)
54 | O=C1CCCc2nn(-c3ccccc3)nc21 | 87.6%
55 | Cc1ccc(CN(N=Nc2nonc2N)c2nonc2N)c(C)c1 | 79.6%
56 | CC(C)(C)c1ccc(OC2=CS(=O)(=O)c3ccccc32)cc1 | 88%
57 | CSc1ccc(-c2c(C#N)c(N)nc3c2c(C)nn3-c2ccccc2)cc1 | 57.5%
58 | O=C(O)CSCc1ccc(C(=O)O)o1 | 96.9%
59 | CC1=NN(/C(=N\c2nnc(C)s2)Nc2ccccc2)[C@H](c2ccc(C)cc2)S1 | 56.5%
60 | Cc1nn(C)cc1CNC(=O)Nc1ccc(Cl)cc1 | 90.8%
61 | COc1ccc(-n2c(C)csc2=S)cc1 | 86.6%
62 | Cc1ccc(S(=O)(=O)C2(S(=O)(=O)c3ccc(C)cc3)CCCC2)cc1 | 18.3% (active)
63 | CCCCNC(=O)C1CCCNC1=O (stereo unspecified) | 98.9%
64 | O=C(Nc1c(-c2ccccc2)nc2c(Br)cc(Br)cn12)c1ccco1 | 29.5% (active)
65 | COc1ccc(N2CCN(C(=O)CCc3nc(-c4ccc(C)cc4)no3)CC2)cc1 | 98.4%
66 | COc1ccccc1N1CCN(Cc2nnnn2CCc2ccccc2)CC1 | 102%
67 | C=CCN(C(=O)Cn1ncc2c1-c1cc(C)ccc1OC2)c1ccccc1 | 84.9%
68 | O=C(c1cccc(C(=O)N2CCN(c3ccc(F)cc3)CC2)c1)N1CCN(c2ccc(F)cc2)CC1 | 70.1%
69 | O=C(NCC(=O)N(Cc1cccs1)C(C(=O)NC1CCCCC1)c1ccco1)c1cccs1 (stereo unspecified) | 82.2%
70 | O=C1CCCC2=C1C(c1cccs1)n1nc(SCc3ccccc3)nc1N2 (stereo unspecified) | 28.9% (active)
71 | COc1ccc(-n2c(SCC(=O)Nc3sc4c(c3C#N)CCCC4)nnc2-c2ccc(O)cc2)cc1 | 11.8% (active)
72 | Cc1cc(Br)ccc1NC(=O)C1CCCO1 (stereo unspecified) | 101%
73 | O=C(Nc1cc(-c2nn(CC(=O)N3CCCCC3)c(=O)c3ccccc23)ccc1N1CCOCC1)c1ccc(Cl)cc1 | 93.1%
74 | N#Cc1c(NC(=O)CSc2nc3ccccc3c(=O)n2Cc2ccco2)sc2c1CCCC2 | 3.86% (active)
75 | Cc1ccc2nc(-c3ccc(SCC(=O)Nc4cc(C)on4)nc3)[nH]c2c1 | 10.7% (active)
76 | CCOC(=O)c1cc2c(ccn2C)n1CC(=O)N1CCC(C)CC1 | 88.5%
77 | COC(=O)c1ccc(N(CC(=O)NC2CCCC2)C(=O)CNC(=O)c2ccco2)cc1 | 94.9%
78 | COc1ccc(N2CCN(Cc3ccc(Br)s3)CC2)cc1 | 65.6%

Row | Structure (SMILES) | viability
79 | CNC(=O)c1ccc2nc(NC(C)=O)sc2c1 | 99%
80 | CCN1CCc2c(C#N)c(NCc3ccccc3)nc(NCCO)c2C1 | 62.2%
81 | COc1ccc(C(C)=O)cc1CN1C(=O)NC2(CCCCC2C)C1=O (stereo unspecified) | 93.7%
82 | CS(=O)(=O)Nc1ccc(C(=O)N2CCCC2)cc1 | 89.1%
83 | CCOC(=O)c1sc(=S)n2c1[nH]c(=O)c1ccc(C(=O)OC)cc12 | 36.7% (active)
84 | CCCCc1nnc(NC(=O)CS(=O)(=O)Cc2ccccc2)s1 | 97%
85 | CCn1nccc1C(=O)Nc1ccc(Cl)c(Cl)c1 | 77%
86 | Cc1ccc(OCC(=O)N2CCN(C(=O)c3cccnc3)CC2)cc1 | 86.2%
87 | Cc1ccc2c(c1)N(CC(=O)N(Cc1ccccn1)Cc1ccco1)C(=O)C(C(C)C)O2 (stereo unspecified) | 35% (active)
88 | CCOc1cc2[nH]c(=S)n(CCN3CCCCC3C)c(=O)c2cc1OCC (stereo unspecified) | 82.5%
89 | O=S1(=O)C=C(SCCN2CCCC2)c2ccccc21 | 74.3%
90 | CC(=O)NC1=NN(C(C)=O)C(C)(c2ccc(Cl)s2)S1 (stereo unspecified) | 17.3% (active)
91 | O=C(c1ccco1)N1CCN(C(=O)C2CCCN(S(=O)(=O)c3cccc4nsnc34)C2)CC1 (stereo unspecified) | 91.1%
92 | N#Cc1c(N)nc2c3c(sc(=N)c2c1N)NC(=O)CC3c1ccccc1Cl (stereo unspecified) | 113%
93 | Cc1ccc(Cn2ccc(NC(=O)c3cc(C(C)C)on3)n2)cc1 | 95%
94 | Cn1c(NN)nc2sc3c(c2c1=O)CCC3 | 96.5%
95 | COc1ccc(NC(=O)c2ccc(OC)cc2)cc1 | 105%
96 | COc1ccc(-c2cc(C(F)(F)F)nc(NCc3cccnc3)n2)cc1 | 92.9%
97 | CCOC(=O)c1c(C)[nH]c(C(=O)COc2ccc3c(c2)OCO3)c1C | 81.1%
98 | CC(C)OC(=O)c1c(NC(=O)c2ccco2)sc2c1CCCC2 | 109%
99 | C#CCNc1nc(C(C)C)nc2c1nnn2Cc1ccccc1F | 104%
100 | Cc1noc(C)c1CSCC(=O)Nc1nc2ccc(Oc3ccccc3)cc2s1 | 76.8%
101 | COc1cc(C(=O)OC(C)C(=O)NCC2CCCCC2)cc(NC(=O)c2ccco2)c1OC (stereo unspecified) | 13.1% (active)
